DAX1 inh-1 – DAX1 (NR0B1) inhibition, primary screen | HEK293T StAR-luciferase reporter, SF-1/DAX-1 repression relief | inhibition, % at 6.8 µM | 1.1% of 370,000 active;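 active = inhibition above the mean over all tested compounds plus 3 SD, cut at about 3.6% in these data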;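 note: 0% = DAX-1 cells with DMSO and 100% = cells lacking DAX-1 with DMSO; higher inhibition means more luminescence from relief of DAX-1 repression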
ssDAF12 agonist – activates DAF-12 receptor from parasite S. stercoralis; 1% of 370,000 active; AID 652126; activation, % at 6.8 µM; HEK293 ssDAF-12/GRIP1 lit1-tk-luc reporter, luminescence; % of 3 µM dafachronic acid response;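 active = activation above the mean over all tested compounds plus 3 SD, cut at about 0.9% in these data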;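 note: 0% = DMSO-only wells and 100% = 3 µM delta7-dafachronic acid wells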
hgDAF-12 ag – agonists of H. glycines DAF-12 nuclear receptor. HEK293 GAL4-hgDAF12 UAS-luciferase reporter, agonist luminescence; normalized to butyrate control. activation, % at 6.8 µM. 1.8% of 370,000 active. AID 687014;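 active = activation above a cutoff set at the mean of all screened compounds plus 3 SD, cut at about 10% in these data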;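 note: 0% = DMSO wells and 100% = sodium butyrate wells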
hcDAF12 agonist – H. contortus DAF-12 activation, primary screen; AID 652067; activation, % at 6.8 µM; 1.4% of 370,000 active; HEK293 hcDAF-12 lit1-tk-luc reporter, luminescence; 0% DMSO, 100% Δ7-dafachronic acid;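 active = activation above the mean of all tested compounds plus 3 SD, cut at about 5.5% in these data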;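 note: 100% = response to 3 µM Δ7-dafachronic acid high control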
SMARCA2 activ – increases SMARCA2 function in MMTV reporter cells; AID 652017; MG213 cells, MMTV-luciferase reporter, dexamethasone, overnight; activation, % at 9.1 µM; 1% of 370,000 active; in the data active = activation above about 7.8%;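 note: 0% = vehicle wells and 100% = reference activator wells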
DAX1 inh-2 – inhibitors of human orphan nuclear receptor DAX1 (NR0B1) | P51843 | HEK293 Gal4-DAX1 luciferase reporter, luminescence | inhibition, % at 6.75 µM | 0.99% of 340,000 active;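 active = inhibition above the mean over all tested compounds plus 3 SD, cut at about 4.2% in these data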;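 note: 0% = DAX1-transfected cells with DMSO and 100% = empty-vector control cells with DMSO; inhibition shows as a rise in luminescence from relieved DAX1 repression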
Target sequence (P51843 207-470 limits assumed): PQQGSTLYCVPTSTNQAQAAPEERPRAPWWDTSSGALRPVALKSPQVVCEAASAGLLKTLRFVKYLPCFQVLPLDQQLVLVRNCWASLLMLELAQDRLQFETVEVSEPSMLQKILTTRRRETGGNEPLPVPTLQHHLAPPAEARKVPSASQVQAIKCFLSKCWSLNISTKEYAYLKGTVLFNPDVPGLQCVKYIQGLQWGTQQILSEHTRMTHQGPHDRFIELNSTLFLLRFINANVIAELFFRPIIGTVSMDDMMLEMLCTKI
DAX1 conf – confirmation of human DAX1 (NR0B1) inhibitors. shares compounds with DAX1 inh-1. HEK293T StAR-promoter luciferase reporter, SF-1/DAX-1 repression. inhibition, % at 6.8 µM. 87% of 2,400 active. AID 652134;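 active = inhibition above the average of every tested compound plus 3 SD, cut at about 3.8% in these data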;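 note: 0% = DAX-1 cells with DMSO and 100% = no DAX-1 control cells with DMSO; active compounds raise luminescence by relieving repression of the StAR reporter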
Target sequence (P51843 whole entry, looked up): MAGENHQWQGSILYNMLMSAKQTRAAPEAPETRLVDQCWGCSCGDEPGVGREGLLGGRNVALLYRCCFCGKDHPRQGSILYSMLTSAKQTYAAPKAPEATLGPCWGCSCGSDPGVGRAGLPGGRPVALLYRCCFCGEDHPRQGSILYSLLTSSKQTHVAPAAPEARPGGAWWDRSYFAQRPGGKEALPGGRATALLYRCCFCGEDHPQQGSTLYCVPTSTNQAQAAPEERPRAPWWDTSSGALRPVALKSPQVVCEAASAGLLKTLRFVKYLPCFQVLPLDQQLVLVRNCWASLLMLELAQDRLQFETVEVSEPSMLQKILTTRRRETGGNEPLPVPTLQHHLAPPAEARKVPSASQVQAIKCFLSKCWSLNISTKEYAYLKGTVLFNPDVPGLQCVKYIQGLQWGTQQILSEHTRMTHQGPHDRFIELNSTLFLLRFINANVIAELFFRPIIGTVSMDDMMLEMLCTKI
SF1 mutant ctr – counter-screen for DAX1 inhibitors: nonselective inhibitors with SF-1 AF2 mutant; shares compounds with DAX1 inh-1; HEK293 StAR-luciferase, luminescence; inhibition, % at 6.8 µM; 78% of 2,400 active; AID 652136;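 active = inhibition above the mean of all tested compounds plus 3 SD, cut at about 3% in these data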;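 note: 0% = DAX-1 transfected cells with DMSO and 100% = cells without DAX-1 with DMSO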
SMARCA2 act conf – SMARCA2 activation, confirmation screen | shares compounds with SMARCA2 activ | MG213 cells, MMTV-luciferase with dexamethasone, luminescence, overnight; MG213 cells expressing E1A, Rb sequestered; DMSO wells 0%, reference activator 100% | activation, % at 9.1 µM | 30% of 3,500 active | AID 652260;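 active = activation above its plate's cutoff, the mean activation of tested wells plus 3 SD, cut at about 7.9% in these data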
GAL4-VP16 Luc – activates GAL4-VP16 luciferase, flagging SMARCA2 activator hits. shares compounds with SMARCA2 activ. HEK293 GAL4-VP16 pG5luc reporter, luciferase luminescence; scaled: DMSO wells 0%, SAHA wells 100%. activation, % at 9.1 µM. 41% of 3,500 active. AID 686939;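 active = activation above the solvent-only control well mean plus 3 SD, averaged across control plates, cut at about 5.2% in these data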
LXRb hcDAF ctr – counter-screen for hcDAF-12 agonists: agonists of human LXR-beta; shares compounds with hcDAF12 agonist; HEK293 Gal4-LXR tk-luc reporter, luminescence, 24 h; normalized: DMSO 0%, positive control 100%; activation, % at 6.8 µM; 3,400 tested, under 10 active; AID 743027;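 active = mean percent activation of the reporter above a cutoff set as the average over tested compounds plus their standard deviation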
hcDAF12 conf – hcDAF-12 agonism, confirmation assay; AID 743032; shares compounds with hcDAF12 agonist; HEK293 hcDAF-12 lit1-tk-luc reporter, luminescence; % of Δ7-dafachronic acid response; 61% of 3,400 active; activation, % at 6.8 µM;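 active = mean activation across triplicate tests above the threshold derived from the earlier primary screen, cut at about 5.5% in these data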;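 note: 0% = DMSO only wells and 100% = 3 µM Δ7-dafachronic acid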
hgDAF12 conf – hgDAF-12 agonism, confirmation assay; shares compounds with hgDAF-12 ag; HEK293 GAL4-hgDAF12 luciferase reporter, agonist mode; percent of butyrate response; activation, % at 6.8 µM; 80% of 3,300 active; AID 743050;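 active = mean activation over triplicate wells above the hit cutoff derived from the earlier primary screen, cut at about 11% in these data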;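 note: 0% = DMSO low control and 100% = 2 mM sodium butyrate high control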
LXR ag 2 – counter-screen for DAF-12 agonists: agonists of human LXR-beta; shares compounds with hgDAF-12 ag; HEK293 Gal4-LXR luciferase reporter, 24 h; activation, % at 6.8 µM; 3,300 tested, under 10 active;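 active = mean activation of the triplicate above a set limit carried over from the primary screen, none filed active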
Starred values were filed as active, the others as inactive; · = no result given. A selection: hits, their analogues and other compounds. The true share with any hit is near 4.8%.

SMILES	DAX1 inh-1	ssDAF12 agonist	hgDAF-12 ag	hcDAF12 agonist	SMARCA2 activ	DAX1 inh-2	DAX1 conf	SF1 mutant ctr	LXRb hcDAF ctr	hcDAF12 conf	hgDAF12 conf	LXR ag 2	others
C(=N\Nc1nncc2ccccc12)/c1cccnc1	-0.2	-1.2	5.5	-0.5	0.1	·	·	·	·	·	·	·
CN(Cc1ccccc1F)C(=O)C1CCC(CNS(=O)(=O)c2cccc3cccnc23)CC1 (configuration not stated)	-1.6	-1.3	-4.0	-3.5	-7.7	·	·	·	·	·	·	·
Cc1cccc(NC(=O)CSc2nc3[nH]c(=O)cc(O)c3s2)c1	-0.4	-0.9	-0.8	0.2	-0.2	1.0	·	·	·	·	·	·
Cc1ccc2nc(NC(=O)c3ccc4ncsc4c3)sc2c1	6.2*	0.1	15.3*	3.9	-2.1	0.3	11.3*	7.1*	·	·	13.5*	0.6
O=C(CNC(=O)c1ccccc1F)NCCc1ccc(Cl)cc1	-0.1	-0.8	-0.2	-0.2	-1.1	-1.1	·	·	·	·	·	·
NC(=O)c1ccc(NC(=O)c2ccc3c(c2)OCO3)cc1	2.8	0.4	5.6	4.0	5.1	2.9	·	·	·	·	·	·
Fc1ccc(-c2nc3nc4ccccc4nc3n2Cc2ccco2)cc1	1.5	0.1	9.0	1.7	0.2	0.7	·	·	·	·	·	·
Cc1nc(-c2noc(-c3ccccc3Cl)n2)c(C(F)(F)F)o1	0.1	-0.3	6.8	1.2	0.9	2.5	·	·	·	·	·	·
Nc1cccc(-c2cn3cc(C(F)(F)F)cc(Cl)c3n2)c1	5.3*	2.1*	13.7*	11.8*	2.3	0.5	12.8*	7.6*	1.4	9.1*	17.8*	0.8
Cc1cccnc1NC(=S)Nc1ccc(Cl)c(Cl)c1	1.1	0.1	9.7	3.9	2.7	1.7	·	·	·	·	·	·
Cc1cccc(-c2noc(-c3csc([C@@H]4C[C@H](O)[C@@H](CO)O4)n3)n2)c1	9.8*	0.8	18.3*	4.7	2.7	·	16.0*	9.5*	·	·	19.5*	1.0
N#CCC[C@H]1CC[C@]2(CCCN(S(=O)(=O)c3ccccc3)C2)O1	0.1	0.2	0.7	-1.4	-4.9	·	·	·	·	·	·	·
C=CCN1C(=O)[C@@H](CC(=O)NCc2cccc3ccccc23)[C@]2(C(=O)OCC)CCCCC/C=C/12	-0.6	-1.2	-2.0	0.9	-0.5	·	·	·	·	·	·	·
COc1ccc(/C=N/NC(=O)c2cccnc2)c2ccccc12	-0.7	-1.3	-0.3	-0.9	0.4	0.5	·	·	·	·	·	·
COc1ccc2c(-c3cc4ccc(OCc5ccc(F)cc5)cc4oc3=O)cc(=O)oc2c1	-0.1	-1.6	0.8	-0.2	-2.0	-0.7	·	·	·	·	·	·
COc1ccc(-c2cn3cccnc3n2)cc1Br	-0.1	-1.3	1.8	-2.6	2.0	1.9	·	·	·	·	·	·
CC1=CCC(C(=O)O)C(C(=O)Nc2ccc(-c3nc4ccc(C)cc4s3)cc2)C1 (configuration not stated)	6.1*	1.9*	13.5*	6.7*	6.6	0.1	1.7	1.0	0.5	3.2	5.4	0.4
CC1CCC(NC(=O)c2cc3c(s2)CCCC3)CC1 (configuration not stated)	6.1*	-0.2	14.5*	2.0	4.8	1.9	6.7*	4.5*	·	·	12.1*	0.4
Cc1ccc(NC(=O)c2cc3ccccc3o2)nc1	16.1*	1.5*	18.9*	13.8*	2.6	0.8	17.1*	9.9*	1.7	14.1*	19.0*	1.1
CCCCCCCCN1C(=O)[C@@H](CC(=O)N2CCCCC2)C[C@@]2(C(=O)OC)C1=C[C@H](C(C)(C)C)O[C@@H]2C	1.1	-0.9	-0.9	-0.5	-1.6	·	·	·	·	·	·	·
Cc1ccc2nc(/C=C/c3cccc(F)c3)ccc2c1	5.1*	2.8*	20.8*	8.3*	5.2	2.5	10.0*	5.1*	1.5	8.7*	20.3*	1.0
COc1nc(-c2ccc(C)cc2)ccc1-c1noc(-c2ccco2)n1	-0.6	-1.1	1.9	0.0	0.5	0.8	·	·	·	·	·	·
O=C(Nc1ccc2c(c1)CCC2)Nc1ccccc1F	16.2*	0.6	16.3*	8.6*	3.9	0.3	13.1*	8.5*	1.9	8.6*	21.8*	1.2
CC(=O)c1sc(NC(=O)c2cccc(C)c2)nc1C	4.6*	0.3	19.7*	5.4	7.4	7.0*	5.9*	5.4*	·	·	15.2*	0.9
CN(C)c1ccc(/C=N\NC(=O)c2csnn2)cc1	5.0*	1.3*	16.6*	6.5*	8.4*	0.5	11.7*	6.1*	·	·	19.5*	0.9	SMARCA2 act conf=14.7*;GAL4-VP16 Luc=10.2*
c1ccc(Nc2nc(-c3cccnc3)cs2)nc1	5.8*	0.3	17.9*	10.4*	-0.2	0.7	7.5*	6.3*	1.5	8.1*	20.2*	1.0
C/C(=N\NC(=O)c1cccc(F)c1)c1ccc(NC(=O)Cc2ccccc2)cc1	7.0*	0.5	13.7*	6.4*	1.9	-0.9	1.3	1.8	·	·	5.8	0.1
Cc1cccc2cc(/C=N/Nc3ccc(C(=O)O)cc3)c(Cl)nc12	8.9*	0.0	19.3*	6.0*	6.0	4.0	36.5*	15.3*	·	·	24.7*	1.2
